Inconclusive results are not listed. A call without a number means that no potency is given here. Activity calls are given as the source filed them. Calls follow the shape of the dose curve; as a rule, active = well fitted inhibition curve with a large enough effect; inconclusive = small, poorly fitted or top-dose-only effect; inactive = flat fitted curve, though single readings scatter.

This test in a line: qHTS of Trypanosoma Brucei Inhibitors: LOPAC Validation (AID 624147). To be noted: purified enzyme assay, luminescence, 45 min; series mostly up to 57.5 µM. The source says: Members of the Trypanosomatidae family of parasitic protozoans cause a spectrum of diseases throughout the tropical and subtropical world. Sleeping sickness, caused by two subspecies of Trypanosoma brucei, is endemic to areas of sub-Saharan Africa, while Chagas' disease, a manifestation of Trypanosoma cruzi infection, is prevalent throughout Central and South America. In addition, many species of Leishmania are responsible for a range of cutaneous and visceral diseases, causing ulcers, destructive lesions and kalaazar, a lethal infection of the viscera. These diseases cause severe public health and economic burdens on populations that are often already caught in a tragic cycle of poverty, poor nutrition and disease. Collectively, parasites of the trypanosomatid family infect 30 million people worldwide (~500 million live in endemic areas), and account for ~130K deaths annually. Existing treatments have developed little in the past 50 years, and suffer from toxicity, poor efficacy and resistance; the goal of this project is to develop lead drugs that will be suitable for entry into pre-clinical trials.
Glycolysis in axenically cultured T. cruzi, representing the intracellular pathogenic stage, is also essential for these parasites. {Engel, 1987} This project aims to discover and optimize selective inhibitors of the glycolytic enzyme pyruvate kinase (PYK) from Trypanosoma brucei, the parasite that causes sleeping sickness. […] Trypanosomatid PYKs show significant differences from their human counterparts including only 47-50% sequence identity and different allosteric and activation properties.{Callens, 1992} To this end, a qHTS was done against the MLSMR to discover inhibitors.
NIH Molecular Libraries Probe Production Network [MLPCN]
NIH Chemical Genomics Center [NCGC]
PI Name: Malcolm Walkinshaw, University of Edinburgh
2 uL of TbPYK/substrate buffer (columns 1-3, 5-48) are dispensed into Greiner white solid bottom 1536-well assay plates; column 4 receives only TEA buffer as 0x TbPYK controls. Compounds are then transferred via Kalypsys pin tool equipped with 1536-pin array (10 nL slotted pins, V&P Scientific, San Diego, CA). Following addition of compound, 2 uL of ADP (130 uM final concentration, all columns) is added to initiate the reaction. The plates are then incubated at room temperature for 45 minutes. Kinase-Glo Plus reagent is added (3 uL) and plates incubated for 10 minutes, before being transferred to a ViewLux high-throughput CCD imager (PerkinElmer) wherein single end-point measurements of luminescence are acquired using a clear filter. All reagents are diluted in an assay buffer consisting of 50 mM TEA (pH 7.2), 100 mM KCl, 10 mM MgCl2, 0.05% BSA and 0.01% Tween-20.
All screening operations will be performed on a fully integrated robotic system (Kalypsys, San Diego, CA) containing one RX-130 and two RX-90 anthropomorphic robotic arms (Staeubli, Duncan, SC). Library plates will be screened starting from the lowest and proceeding to the highest concentration. Vehicle-only plates, with DMSO being pin-transferred to columns 5-48, will be inserted uniformly at the beginning and the end of each library in order to monitor and record any shifts in the background, which can be affected by reagent dispensers or loss in enzyme activity over time. Screening data will be corrected, normalized, and concentration-effect relationships will be derived by using publicly-available curve fitting algorithms developed in-house (http://ncgc.nih.gov/pub/openhts).
(In qHTS, concentration-response curves come from the screen itself.)
In the case of `O=C(O)C1CCNCC1`, the Potency result was “inactive”.
Consider `c1ccc2nc(C3=NCCN3)ccc2c1`, for which the Potency entry is “inactive”.
`C=CC1(C)CC(=O)C2(O)C(C)(O1)C(OC(C)=O)C(O)C1C(C)(C)CCC(O)C12C` (stereo not given): the Potency result was “inactive”.
As for `O=C(O)c1cc2cc(F)ccc2[nH]1`, the Potency result was “inactive”.
Turning to `CCN1C(=O)C=CC1=O`, the Potency entry is “inactive”.
Turning to `COc1ccccc1N1CCN(CCCCNC(=O)c2ccc3ccccc3c2)CC1`, the Potency entry was “inactive”.
On to `Nc1nc2c(nc(Br)n2C2OC3COP(=O)(O)O[C@@H]3C2O)c(=O)[nH]1` (stereo not given in full), for which the Potency result was “inactive”.
With `Cc1ccc([N+](=O)[O-])cc1S(=O)(=O)N(C)C` the entry was “inactive”.
`Oc1cc(O)c2c(c1)O[C@H](c1ccc(O)c(O)c1)[C@@H](O)C2`: the Potency entry is “inactive”.
Consider `NCCNS(=O)(=O)c1cccc2c(Cl)cccc12`, for which the Potency entry is “inactive”.
The entry for `CCCCCC(O)CCCC(=O)O` (stereo not given) is “inactive”.
With `COc1cc(/C=C(\C#N)C(=O)Nc2nnc(C(F)(F)F)s2)ccc1OCc1ccc(C(F)(F)F)cc1C(F)(F)F`, the Potency result is “inactive”.
In the case of `c1ccc2c(c1)CCC[C@H]2Nc1nc2ccccc2[nH]1`, the Potency entry is “inactive”.
On to `NC(=O)CC[C@H](N)C(=O)O`, for which the Potency result is “inactive”.
With `N[C@H](C(=O)O)[C@H](O)C(=O)O` the entry was “inactive”; with `COc1cc(CNC(=O)CCCCCCC(C)C)ccc1O`, “inactive”; with `CCCCOc1cc(CC2CNC(=O)N2)ccc1OC` (stereo not given), “inactive”.
With `COc1ccccc1N1CCN(CCCNc2c(C)c(=O)n(C)c(=O)n2C)CC1` the entry was “inactive”; with `COc1cc(/C=C(\C#N)C(=O)c2ccc(O)c(O)c2)cc(I)c1O`, “inactive”; with `O=C1OC(=O)C2C3CCC(O3)C12` (stereo not given), “inactive”.
With `CCCCCCCCCCCCCCSCC(=O)O` the entry was “inactive”.
Turning to `CC(=O)NNC(=O)N1Cc2ccccc2Oc2ccc(Cl)cc21`, the Potency result was “inactive”.
`CCCCCC[C@@H]([C@@H](C)O)n1cnc2c(N)ncnc21`: the Potency result was “inactive”.
As to `Cc1cccc(C2CN(C)CCc3c2cc(O)c(O)c3Cl)c1` (stereo not given), the Potency result was “inactive”.
As for `C[N+](C)(C)CC=O`, the Potency result was “inactive”.
`COc1cc(N)c(Cl)cc1C(=O)OCCN1CCCCC1`: the Potency entry is “inactive”.
In the case of `N=C(N)SCCc1cnc[nH]1`, the Potency result is “inactive”.
`CC(C)[C@@H]1CC[C@@H](C)C[C@@H]1P(=O)(c1ccccc1)c1ccccc1`: the Potency result is “inactive”.
On to `O=S(=O)(c1cccc2c(Cl)cccc12)N1CCCNCC1`, for which the Potency entry is “inactive”.
Regarding `C[C@@]1(C2CCCC2)Cc2cc(OCC(=O)O)c(Cl)c(Cl)c2C1=O`, the Potency result was “inactive”.
As for `CN(C)CCC(c1ccc(Br)cc1)c1ccccn1` (stereo not given), the Potency result is “inactive”.
Regarding `[Li+]`, the Potency result is “inactive”.
`CC(=O)O[C@H]1Cc2ccccc2N(C(N)=O)c2ccccc21`: the Potency result is “inactive”.
In the case of `O=c1cc(-c2ccccc2F)[nH]c2cc3c(cc12)OCO3`, the Potency result is “inactive”.
Regarding `Nc1ncnc2c1nc(Br)n2C1OC2COP(=O)(O)O[C@@H]2C1O` (stereo not given in full), the Potency result was “inactive”.
Turning to `N[C@@H](Cc1ccc(F)cc1)C(=O)O`, the Potency entry is “inactive”.
As to `CCCCCCCCCC[Si](C)(C)CCC(=O)NC(Cc1ccc(C)cc1)c1ccccc1` (stereo not given), the Potency entry is “inactive”.
With `O=C(O)C1=CCCNC1` the entry was “inactive”.
With `OC1(c2ccc(Cl)cc2)CCN(Cc2c[nH]c3ccccc23)CC1`, the Potency result was “inactive”.
On to `N=C(N)c1ccc(N)cc1`, for which the Potency entry is “inactive”.

The values are drawn from PubChem BioAssay (NCATS).
